# Screening data from PubChem BioAssay.
# Mtb betalactam = beta-lactam sensitization of Mtb H37Rv; M. tuberculosis H37Rv growth with meropenem, percent inhibition; inhibition, % at 25 µM; 330,000 tested, 0.27% active; AID 434955;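 further: growth measured after seven days incubation then overnight dye step; 0% = bacteria only wells and 100% = bacteria with antibiotic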
# Mtb FBA inh = Mtb fructose-bisphosphate aldolase inhibition; 360,000 tested, 2.3% active; P9WQA3; AID 588726; purified M. tuberculosis FBA, fluorescence read-out; inhibition, % at 1 µM; in the data active means inhibition above about 27%;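 further: 0% = vehicle and 100% = reference inhibitor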
# UGM FP inh = Mtb UDP-galactopyranose mutase inhibition; P9WIQ1; purified UGM, fluorescence polarization probe displacement; inhibition, % at 10 µM; 320,000 tested, 0.06% active; AID 504406; in the data active means inhibition above about 10%, passing the limit was not always enough
# Rv3671c inh = inhibits the M. tuberculosis serine protease Rv3671c | P9WHR9 | inhibition, % at 5.96 µM | 320,000 tested, 0.048% active | AID 2606; in the data active means inhibition above about 38%;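 further: extracellular domain of Rv3671c used as enzyme; 0% = enzyme with DMSO and 100% = no enzyme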
# Target sequence (P9WHR9 whole entry, looked up, the tested form may be a part): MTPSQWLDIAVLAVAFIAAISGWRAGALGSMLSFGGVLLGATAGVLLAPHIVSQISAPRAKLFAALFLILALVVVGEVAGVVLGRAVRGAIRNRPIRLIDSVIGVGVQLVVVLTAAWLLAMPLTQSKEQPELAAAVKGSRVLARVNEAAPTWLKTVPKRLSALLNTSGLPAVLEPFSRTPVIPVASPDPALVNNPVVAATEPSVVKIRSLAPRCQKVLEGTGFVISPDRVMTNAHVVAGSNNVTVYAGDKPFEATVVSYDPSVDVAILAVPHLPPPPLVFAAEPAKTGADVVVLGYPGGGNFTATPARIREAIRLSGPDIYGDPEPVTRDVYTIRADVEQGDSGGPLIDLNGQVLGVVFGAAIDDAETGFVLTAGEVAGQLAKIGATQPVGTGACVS
# GDH-TPI counter-1 = GDH-TPI coupled enzyme inhibition counter-screen. GDH-TPI coupled enzyme counterscreen, NADH absorbance. AID 588335. inhibition, % at 4.8 µM. 360,000 tested, 1.2% active; in the data active means inhibition above about 30%;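 further: 0% = DMSO wells and 100% = wells lacking the enzyme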
# RecA splice inh = inhibitors of M. tuberculosis RecA intein splicing. P9WHJ3. cell-free RecA intein splicing, fluorescence. inhibition, % (no concentration beside the values). 290,000 tested, 0.75% active. AID 2221; in the data active means inhibition above about 30%;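 further: 0% = vehicle wells and 100% = reference inhibitor control wells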
# Mtb FBA inh conf = confirmation of M. tuberculosis fructose-bisphosphate aldolase inhibitors; inhibition, % at 1 µM; shares compounds with Mtb FBA inh; 5,600 tested, 78% active; purified M. tuberculosis FBA, fluorescence read-out; in the data active means inhibition above about 27%;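 further: 0% = vehicle wells and 100% = reference inhibitor wells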
# GDH-TPI counter-2 = inhibits GDH-TPI coupling enzymes, flagging Mtb FBA hits; shares compounds with Mtb FBA inh; GDH-TPI coupled enzyme counterscreen, fluorescence; inhibition, % at 1 µM; 5,600 tested, 81% active; in the data active means inhibition above about 10%
# GDH-TPI DR = GDH-TPI dose response counter-screen for Mtb FBA. shares compounds with Mtb FBA inh. GDH-TPI coupled enzyme assay, fluorescence, artifact counterscreen. IC50, µM. 170 tested, 79% active. AID 652145
# * = called active by the depositor; nt = no result given; + = active, no number. An excerpt weighted towards active compounds, which were near 4% of everything screened. Unless noted, how the calls were made is not given here.
SMILES,Mtb betalactam,Mtb FBA inh,UGM FP inh,Rv3671c inh,GDH-TPI counter-1,RecA splice inh,Mtb FBA inh conf,GDH-TPI counter-2,others
CCc1ccc(/C=C2\Oc3cc(OS(C)(=O)=O)ccc3C2=O)cc1,8.8,4.2,-2.1,-7.9,5.2,1.2,nt,nt,
O=c1c(-c2ccc3c(c2)OCCO3)coc2c(CN3CCOCC3)c(O)ccc12,-3.4,14.4,-0.3,-2.8,7.9,0.2,nt,nt,
CCC1(CC)Cc2ccccc2-c2nc(CN(C)C)[nH]c(=O)c21,95.6,-0.1,-1.5,3.7,14.7,1.6,nt,nt,
CCC(=O)N1CCN=C1SCc1c(F)cccc1Cl,-1.0,-2.0,0.4,1.2,0.0,-1.2,nt,nt,
Nc1ccc2nc3n(c(=O)c2c1)CCC3,-10.6,109.9*,-0.9,-3.8,9.1,-3.0,4.0,1.4,
O=C(Nc1ccc(S(=O)(=O)Nc2ncccn2)cc1)c1ccccc1NS(=O)(=O)c1ccc(F)cc1,-0.2,72.6*,2.3,4.9,5.0,0.0,-4.4,-4.4,
N#Cc1nc(-c2ccco2)oc1NCc1cccnc1,11.8,23.2,-0.1,-2.4,15.9,2.1,nt,nt,
CCN(CC)CCNC(=O)c1ccc(CS(=O)(=O)c2ccccc2C)o1,-9.3,2.3,1.9,-0.6,-0.4,1.1,nt,nt,
O=C(O)CC(NC(=O)C12CC3CC(CC(C3)C1)C2)c1cc([N+](=O)[O-])ccc1Cl (configuration not stated),1.3,2.5,0.9,1.7,-1.2,1.6,nt,nt,
CCCCNC(=S)N(CCN(CC)CC)Cc1cc2cc3c(cc2[nH]c1=O)OCO3,-3.5,32.3*,-0.9,-5.8,32.9*,-1.0,15.8,4.5,GDH-TPI DR=4.92*
S=C(NCCc1ccccc1)N/N=C/c1cccs1,93.3,0.6,1.2,-14.7,20.7,-2.9,nt,nt,
CN=c1scc(C)n1/N=C/c1cc(Br)c(O)c(Br)c1,3.5,-3.6,1.5,-0.7,6.9,-3.7,nt,nt,
NC(=NCc1ccccc1)NC(=O)c1nc(Cl)c(N)nc1N,7.8,36.6*,-0.3,-3.4,15.0,-1.3,32.5*,36.8*,
CCN(CC)c1ccc2ccc(=O)oc2c1,3.3,53.0*,-0.1,-1.8,6.3,-348.4,74.2*,66.7*,
OCCCNc1ncnc2sc(-c3ccccc3)cc12,-6.3,29.8*,7.7,8.8,23.0,1.4,54.8*,44.9*,
Cc1cccc(NC(=O)C(C)SCc2nc3sc4c(c3c(=O)[nH]2)CCCC4)n1 (configuration not stated),-1.1,30.9*,0.6,-3.7,6.0,-2.0,153.0*,92.9*,
CCC(C)Sc1ccc(-c2nc3ccc(C)cn3c2NCc2ccccc2)cc1 (configuration not stated),-1.1,37.8*,nt,6.1,15.3,nt,93.8*,74.5*,
COC(=O)c1ccccc1NC(=O)Cn1cc2c(n1)CCC(C)C2 (configuration not stated),-9.9,-2.9,-0.6,-1.0,-5.9,2.8,nt,nt,
O=C(COC(=O)c1cncc(Br)c1)NCc1ccc2c(c1)OCO2,3.8,2.6,0.1,10.2,-4.9,-0.3,nt,nt,
Cn1cccc2[nH]c(=O)nc1-2,-4.6,36.6*,-0.5,6.8,9.1,0.2,78.0*,54.5*,
CC(=O)Nc1ccc(Nc2nc(C)nc3c2oc2ccccc23)cc1,3.7,-0.9,-0.4,-2.9,22.4,3.4,nt,nt,
CCC(C)c1c(N)n(S(=O)(=O)c2ccc(C)cc2)oc1=O (configuration not stated),nt,0.3,nt,nt,-6.1,nt,nt,nt,
C[C@H]1CN([C@@H](C)CO)C(=O)CCCn2nncc2CO[C@H]1CN(C)C(=O)Nc1ccnc(N2CCOCC2)c1,nt,3.9,nt,nt,12.3,nt,nt,nt,
CN(C)CCCNC(=O)c1ccc(Oc2ccccc2)cc1,-4.4,-5.9,-1.2,0.1,-2.2,-0.3,nt,nt,
COc1cccc(CNc2nc3cc(-c4cccc(Cl)c4)sc3c(=O)n2C)c1,nt,4.0,nt,nt,14.6,nt,nt,nt,
SMILES,Mtb betalactam,Mtb FBA inh,UGM FP inh,Rv3671c inh,GDH-TPI counter-1,RecA splice inh,Mtb FBA inh conf,GDH-TPI counter-2,others
CC(Oc1ccc2c(c1)oc(=O)c1ccccc12)C(=O)NCCCN1CCOCC1 (configuration not stated),-0.7,63.6*,1.2,-8.5,11.2,-0.2,11.2,9.6,GDH-TPI DR=2.9*
COC(=O)C1C(O)=C(C=NC2CCCCC2)C(=O)CC1(C)C (configuration not stated),-1.5,28.4*,1.0,6.9,-2.2,-1.3,146.6*,115.0*,
COc1cc(OC)c(NC(=O)c2ccco2)cc1Cl,6.1,1.4,-1.8,0.5,14.0,5.7,nt,nt,
Cc1c(C)c2ccc(OCC(=O)N3CCC(C(=O)O)CC3)cc2oc1=O,-3.0,102.6*,-1.6,-10.9,7.8,0.7,-5.5,-4.6,
Cc1cc(N=Cc2c(O)n(-c3ccc4c(c3)OCO4)c(=O)c3ccccc23)ccn1,-4.7,38.1*,4.8,-4.8,6.1,-16.6,+,+,
COc1cc(-c2nc3ccccn3c2NCc2ccccc2)ccc1SC1CCCCC1,67.0,44.9*,-1.8,-2.5,11.8,-1.3,83.8*,51.6*,
COc1ncccc1-c1cnc2cccnn12,nt,92.0*,nt,nt,6.6,nt,117.2*,100.1*,
C#CCSc1ncc(S(=O)(=O)c2ccccc2)c(=O)[nH]1,-4.7,-2.0,1.5,0.9,12.4,2.3,nt,nt,
COc1cc(C2c3c([nH]c(=O)[nH]c3=O)Nc3ccc4ccccc4c32)cc(OC)c1OC (configuration not stated),3.6,33.9*,0.3,18.2,0.3,4.7,90.5*,74.5*,
Cc1ccc(C(=O)NNC2CC(=O)N(c3ccc4c(c3)OCCO4)C2=O)cc1 (configuration not stated),5.0,3.4,0.4,2.0,-4.7,-6.5,nt,nt,
Cc1ccc(OCc2cc(C(=O)NCCc3cccnc3)no2)cc1C,5.0,-0.9,2.5,0.4,0.9,1.8,nt,nt,
CCCc1cc(=O)n2[nH]cc(-c3ccc(Cl)cc3)c2n1,97.9,54.3*,-4.2,nt,9.4,0.3,-10.8,-11.0,
Cc1ccc2nc(-c3ccc(-c4cccc(Cl)c4)cc3)c(NCc3ccccc3)n2c1,-12.2,29.1*,1.8,-0.3,36.2*,-8.5,12.4,9.4,GDH-TPI DR=1.55*
Cc1cc(C)cc(NC(=O)COC(=O)[C@@H](NC(=O)c2ccco2)C(C)C)c1,-9.9,3.9,1.0,3.0,1.0,-0.7,nt,nt,
CC1(C(=O)N(c2ccccc2)C(C(=O)NC2CCCC2)c2ccccn2)CC(=O)N=C2C=CC=CN21 (configuration not stated),-6.7,96.2*,0.7,-2.1,13.6,nt,106.8*,80.8*,
CCOc1ccc2oc(-c3ccccc3)c(C(=O)N3CCN(C)CC3)c2c1,-10.9,70.8*,-0.4,0.6,20.9,-2.5,92.2*,57.8*,
O=C(Cc1ccc(F)cc1)N[C@@H]1c2ccccc2CC[C@@H]1O,nt,-1.5,nt,nt,11.8,nt,nt,nt,
CCCCN(CC)CCNC(=O)c1cc2c(=O)[nH]c3ccccc3c2s1,-2.5,39.0*,1.0,-5.6,20.6,0.0,+,+,
